Our source for the composite z-score values is PubChem BioAssay.

The assay is described as follows: probe aDKK1 binding to arrayed compounds – biochemical, biotinylated probe, 635/667 nm fluorescence, primary screen (AID 1099).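 Also: score merges 667nm spot fluorescence with signal to noise across triplicate slides; reference of the scale not given here.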 The settings on record: small-molecule microarray, higher = more signal.
For the compound `CCOC(=O)C1=CCC(c2ccco2)N(S(=O)(=O)c2ccc(C)cc2)C1` (centres undefined), the composite z-score amounted to 0.363. In the case of `COCCOC(=O)N1C(=O)[C@@]2(c3cc(C#CCC(C(=O)OC)C(=O)OC)ccc31)[C@H](C(=O)NC[C@H](O)c1ccccc1)[C@H]1C(=O)O[C@H](c3ccccc3)[C@H](c3ccccc3)N1[C@@H]2c1ccc(OCCO)cc1`, the composite z-score is -0.0002.

For `CCCNC(=O)[C@@]1(Sc2ccc(C)cc2)CC(=O)N(C(C)C)[C@@H]1c1ccc(CO)cc1I`, the composite z-score was 0.832.

Regarding `COC(=O)[C@@]1(Cc2ccc(F)cc2)[C@H]2c3cc(C(=O)N4CCCC4)n(C)c3C[C@H]2CN1C(=O)c1ccccc1`, the composite z-score amounted to 0.874. Compound `O=C1O[C@H](c2ccccc2)[C@H](c2ccccc2)N2[C@H]1[C@@H](C(=O)N1CCCCCCC1)[C@]1(C(=O)Nc3ccc(C#CC4(O)CCCCCC4)cc31)[C@H]2c1ccc(O)cc1` returned a composite z-score of 2.93. With `O=C1O[C@H](c2ccccc2)[C@H](c2ccccc2)N2[C@H]1[C@@H](C(=O)O)[C@]1(C(=O)Nc3ccc(C#CC4(O)CCCCCC4)cc31)[C@H]2c1ccc(O)cc1` the figure was -0.2; with `COCCOC(=O)N1C(=O)[C@@]2(c3ccccc31)[C@H](c1ccccc1OCCO)N1[C@H](c3ccccc3)[C@H](c3ccccc3)OC(=O)[C@H]1[C@@H]2C(N)=O`, 0.701; with `NC(=O)[C@@H]1[C@H]2C(=O)O[C@H](c3ccccc3)[C@H](c3ccccc3)N2[C@H](c2ccc(OCCO)cc2)[C@@]12C(=O)Nc1ccc(C#CCCO)cc12`, 0.585. Consider `Cc1cccc([C@H]2C[C@H]3C(Br)=C[C@@H]2C(=O)[C@]32CO2)c1`, for which the composite z-score was -0.423.
